High-throughput results deposited in PubChem BioAssay by several laboratories.
Bcl-xL primary – blocks human Bcl-xL binding to Bim BH3 peptide; GST-Bcl-xL / FITC-Bim BH3 peptide fluorescence polarization; inhibition, % at 10.9 µM; 0.7% of 320,000 active; AID 2129;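 active = inhibition above the mean of all tested compounds plus 3 SD, cutoff set per campaign, cut at about 30% in these data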;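 also: 0% = DMSO wells and 100% = unlabeled Bim-BH3 peptide competitor; inhibitors lower millipolarization by displacing the labeled peptide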
Target sequence (Q07817 whole entry, looked up): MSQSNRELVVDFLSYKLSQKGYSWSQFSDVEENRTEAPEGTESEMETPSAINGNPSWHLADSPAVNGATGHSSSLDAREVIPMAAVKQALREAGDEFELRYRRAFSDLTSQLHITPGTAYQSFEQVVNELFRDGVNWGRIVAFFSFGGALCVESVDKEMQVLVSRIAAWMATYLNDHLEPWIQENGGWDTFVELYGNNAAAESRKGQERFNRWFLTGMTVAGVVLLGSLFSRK
MCL1-BIM inh – inhibitors of human MCL1 binding to BIM-BH3 peptide; inhibition, % at 10.9 µM; GST-MCL1 / FITC-Bim-BH3 fluorescence polarization; 0.68% of 320,000 active; AID 2057; Q07820;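 active = inhibition above the mean inhibition of all tested compounds plus 3 SD, set per campaign, cut at about 40% in these data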;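 also: 0% = DMSO wells and 100% = unlabeled Bim-BH3 peptide control; higher means more loss of mP so more displacement of Bim peptide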
Target sequence (Q07820 whole entry, looked up): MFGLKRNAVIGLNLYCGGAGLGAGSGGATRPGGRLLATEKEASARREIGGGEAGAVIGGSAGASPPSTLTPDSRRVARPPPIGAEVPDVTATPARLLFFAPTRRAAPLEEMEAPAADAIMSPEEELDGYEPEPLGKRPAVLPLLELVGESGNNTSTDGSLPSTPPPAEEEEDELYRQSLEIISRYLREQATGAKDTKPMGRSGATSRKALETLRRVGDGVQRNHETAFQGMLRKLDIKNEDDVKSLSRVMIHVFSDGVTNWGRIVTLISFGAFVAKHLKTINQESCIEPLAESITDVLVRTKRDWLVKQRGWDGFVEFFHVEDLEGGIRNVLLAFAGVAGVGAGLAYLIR
Mcl1 Bid PPI – disrupts binding of human Mcl-1 to Bid peptide; inhibition, % at 21.7 µM; Q07820; TR-FRET Mcl-1/Bid-Dy647 peptide binding, 1536-well; 0.97% of 220,000 active;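 active = compounds that cut the binding signal by more than half at the single screening dose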;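 also: His-tagged Mcl-1 with europium anti-His antibody binding Bid BH3 peptide; 0% = Mcl-1 plus peptide wells and 100% = peptide-only wells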
GLD-1 TGE inh – GLD-1-TGE RNA interaction inhibition (C. elegans). AID 2280. Q17339. purified GLD-1 + fluorescein TGE RNA, fluorescence polarization. inhibition, % at 5.96 µM. 0.44% of 320,000 active;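 active = percent inhibition above a per-plate cutoff, the plate mean of test compounds plus 3 SD, cut at about 30% in these data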;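 also: 0% = DMSO wells with GLD-1 and probe and 100% = wells lacking GLD-1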
Mcl1-Noxa inh – disrupts binding of human Mcl-1 to Noxa peptide | Q07820 | 1.5% of 220,000 active | inhibition, % at 21.7 µM | TR-FRET Mcl-1/Noxa peptide binding, 2 h;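 active = compounds that cut the protein-peptide binding signal by more than 50% relative to plate controls in a single-dose test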;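 also: His-tagged Mcl-1 with rhodamine Noxa BH3 peptide and terbium anti-His antibody; 0% = Mcl-1 plus Noxa peptide wells and 100% = peptide-only wells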
Mcl-1 Bim block – disrupts Bim peptide binding to human Mcl-1 | Q07820 | Bead-based flow cytometry, Bim peptide-Mcl-1 binding | inhibition, % at 10 µM | 0.1% of 190,000 active | AID 1009; in the data active = inhibition above about 40%;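 also: 0% = no compound tracer wells and 100% = peptide blocker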
An asterisk follows results filed as active; . = no result shown. A selection: hits, their analogues and other compounds. The true share with any hit is near 2.3%.

SMILES	Bcl-xL primary	MCL1-BIM inh	Mcl1 Bid PPI	GLD-1 TGE inh	Mcl1-Noxa inh	Mcl-1 Bim block
O=C(c1cc(=O)c2ccccc2o1)N1CCN(c2ccccc2F)CC1	2	-4	-12	0	10	41*
O=C(CSc1ccccc1Cl)N1CCOCC1	-3	4	.	-1	.	.
Cc1cccc(NC2=Nc3ccccc3N3C2=Nc2c(c(C)nn2-c2ccccc2)C3c2ccc(O)c(O)c2)c1 (stereo not given)	48*	42*	-29	-5	63*	4
CC(=O)NC(=S)Nc1ccc(NC(=S)NC(=O)/C=C/c2ccco2)cc1	6	2	44	1	66*	.
Cn1c(=O)c(C(=O)Nc2ccccc2S(N)(=O)=O)c(O)c2ccccc21	34*	25	2	1	-3	.
CCN1C(=O)S/C(=C\c2ccc(N3CCOCC3)cc2C)C1=O	-5	-12	-10	-51	-3	-7
CCOC(=O)[C@@H]1[C@H]2COc3ccc(Br)cc3[C@H]2N2C(=O)N(c3ccc(C(F)(F)F)cc3)C(=O)[C@]12C	.	.	.	5	.	.
COc1ccc(OC)c(NC(=S)N(CCc2c(C)[nH]c3ccc(C)cc23)Cc2cccs2)c1	2	4	85*	-8	13	0
OCCC1CN(Cc2ccccc2-c2ccco2)CCN1C1CCCC1 (stereo not given)	1	6	-57	-3	-39	-2
CCOC(=O)c1sc(NC(=O)c2cc(-c3cccc(O)c3)on2)c(C(=O)OCC)c1C	4	0	-2	2	17	-3
Cc1cccc(NC(=O)CN(C)S(=O)(=O)c2cccc3nsnc23)c1C	4	3	6	-1	-17	0
CCOC(=O)c1nnn(-c2nonc2N)c1CSc1ccccc1	2	4	52*	4	6	-2
CC(C)n1nnnc1SCC(=O)N1CCN(C(=O)c2ccco2)CC1	7	-4	4	7	3	93*
CCOC(=O)C1=C(N)OC2=C(C(=O)CC(C)(C)C2)C1c1cc(CSc2nnnn2C)cs1 (stereo not given)	2	-2	-37	5	10	-2
Cc1cccc(C)c1NC(=O)CN1C(=O)S/C(=C\c2cccn2-c2cccc(C(=O)O)c2)C1=O	10	0	-34	6	-2	0
Cc1cnc(C(=O)Nc2ccc(C(=O)N3CCCCC3)cc2)cn1	11	8	0	-1	56*	-3
O=C(c1ccc(F)cc1)[C@@H]1[C@@H](C(=O)c2ccccc2)[C@@]2(C(=O)Nc3ccccc32)[C@H]2c3ccccc3C=CN12	27	3	-11	34*	18	-5
O=C1CCCN1CCCNCC(=O)N1c2ccccc2Sc2ccccc21	0	-3	51*	-3	41	3
CCCCN(C)CCCNC(=O)c1cn(CC)c2ccc(S(=O)(=O)N3CCc4ccccc4C3)cc2c1=O	4	4	10	-4	53*	0
CCOc1ccccc1C(=O)NC1CC2CCCC(C1)N2C1CC1 (stereo not given)	-2	-9	2	-3	7	42*
O=C(CSCc1ccc(Cl)cc1)Nc1ccc(-c2nnc(-c3ccccc3)o2)cc1	-3	0	59*	6	30	-6
CN1CCC(NC(=O)c2cc(-c3cccc(Br)c3)nc3ccccc23)CC1	0	7	.	-13	.	.
N#C/C(=C/c1ccccc1OCc1ccc(F)cc1)c1ccc(C(=O)O)cc1	-10	-19	.	-5	.	.
O=C(CN1C(=O)/C(=C2/SC(=S)N(CCS(=O)(=O)O)C2=O)c2ccccc21)Nc1cccc(C(F)(F)F)c1	.	.	.	2	.	.
CCN(C(=O)C(C)OC(=O)CCCNC(=O)c1ccc(Cl)cc1)c1ccccc1 (stereo not given)	-3	-5	.	0	.	.
SMILES	Bcl-xL primary	MCL1-BIM inh	Mcl1 Bid PPI	GLD-1 TGE inh	Mcl1-Noxa inh	Mcl-1 Bim block
CCOC(=O)C1CCN(CC(=O)Nc2c(C(=O)OC)[nH]c3cccc(Cl)c23)CC1	-4	-3	99*	4	4	0
Clc1ccc(-n2nnnc2-c2cnc(-c3ccncc3)nc2-c2cccs2)cc1	6	6	7	-8	-2	-3
Cc1ccccc1C(=O)N1CCC(C(=O)NCCc2ccc(S(N)(=O)=O)cc2)CC1	5	0	.	-1	.	.
C=CCOc1c(OC)cc(/C=N/Nc2cccc(C(=O)O)c2)c(Br)c1Br	11	13	78*	6	88*	-4
CCOC(=O)c1sc2nc3c(SCC(=O)O)cc(C(=O)c4ccccc4O)cn3c(=O)c2c1C	-2	-8	-17	-1	66*	0
COc1ccc(/C=N/Nc2ccc([N+](=O)[O-])cc2)cc1Cn1cc([N+](=O)[O-])cn1	-34	-81	58*	-3	72*	-4
O=C(CSc1nc2ncc(Br)cc2[nH]1)c1cccc([N+](=O)[O-])c1	-1	-8	-81	5	64*	-2
CCNc1nc(NCc2ccccc2)nc(SCC(N)=O)n1	6	4	-26	-3	0	-1
CCOc1ccc(C(=O)Nc2nnc(NC(=S)Nc3ccccc3)s2)cc1	3	3	-31	-1	27	64*
O=C(CSc1nnc2c(n1)[nH]c1ccccc12)NCc1ccco1	12	13	-27	1	73*	-6
Cc1ccc(C(=O)Nc2cccc(-c3cnc4ccccc4n3)c2)cc1	-3	-2	-9	0	-11	-2
COc1ccc(CCn2c(N)c(C(=O)NCc3ccco3)c3nc4ccccc4nc32)cc1	3	2	17	-1	29	2
COc1ccc(CC(=O)Oc2cc(C)[nH]c(=O)c2[N+](=O)[O-])cc1	3	6	7	-3	23	-8
CCC(C)(C)c1nnc(NC(=O)c2cccc([N+](=O)[O-])c2)s1	-2	0	8	6	5	-2
Cc1ccc(Cl)cc1Nc1nc(-c2sc(NC(=O)c3cccc(Cl)c3)nc2C)cs1	-3	-11	61*	1	40	-3
CCOc1ccc(C2C(C#N)=C(N)N(N(C)C)C3=C2C(=O)CC(C)(C)C3)cc1 (stereo not given)	4	7	.	-2	.	.
Cc1c(C(=O)OCc2ccccc2)[nH]c2c1C(=O)CC(c1ccco1)C2 (stereo not given)	8	10	72*	9	61*	-1
O=C(CSc1nc(-c2ccccc2)ns1)NCC1CCCO1 (stereo not given)	6	6	.	2	.	.
O=C(COc1ccc2ccccc2c1Br)NC(=S)Nc1cccc(CO)c1	-2	0	52*	4	5	-4
O=C(CSc1nc2cc(Cl)c(Cl)cc2[nH]1)c1ccc2c(c1)OCO2	-13	-12	16	12	57*	.
COc1cc([N+](=O)[O-])ccc1NC(=O)CN1CCOCC1	4	1	-26	0	15	-1
Fc1ccccc1OCCCCN1CCCCC1	3	7	.	2	.	.
O=C(CCC(=O)Nc1ccc(F)cc1)N/N=C/c1cccnc1	3	-1	.	2	.	.
COc1cc(/C=N/NC(=O)c2cc(-c3ccc4c(c3)OCO4)n[nH]2)ccc1O	5	16	1	5	55*	9
O=C1N(Cc2cccnc2)C[C@@H]2C[C@@H](c3cccc(OC4CCCC4)c3)N3CCC[C@@]123	0	1	-30	2	8	-2
COc1ccc(C/C(C)=N/NS(=O)(=O)c2ccc(Br)cc2)cc1	8	1	-56	-6	14	-2
